Assay outcomes from PubChem.
CYP2C9 activ = human CYP2C9 activators, primary screen, biochemical, luminescence | Cytochrome P450 2C9 (Homo sapiens), P11712 | recombinant CYP2C9, luciferin-H conversion; stronger effect = higher value; factor 1 = untreated enzyme, 0 = blocked | activation factor at 5 µM | 96,000 compounds, 1.4% hits;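 active = activation factor of 2 or more for CYP2C9 at a 5 µM dose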
sEH inh = soluble epoxide hydrolase inhibitors, primary screen, biochemical, human sEH; Bifunctional epoxide hydrolase 2 (Homo sapiens), P34913; recombinant human sEH enzymatic activity assay; inhibition, % at 2 µM; 91,000 compounds, 0.34% hits; in the data active = inhibition above about 80%
CYP2C9 inh = blockers of cytochrome P450 2C9 activity – biochemical, luminescence, ADME assay, primary screen | P11712 | CYP2C9 Supersomes, luciferin-H conversion | AID 777, 2007 | inhibition, % at 5 µM | 96,000 compounds, 20% hits;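 active = blocking of liver enzyme CYP2C9 beyond about 50% at 5 µM, limit read from the data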
sEH act = soluble epoxide hydrolase activators, primary screen, biochemical, human sEH; 91,000 compounds, 0.04% hits; activation, % at 2 µM; Bifunctional epoxide hydrolase 2 (Homo sapiens), P34913; AID 717, 2007; purified human sEH enzymatic activity, activator screen; in the data active = activation above about 37%
CYP2C19 act = human CYP2C19 activators, primary screen, biochemical, luminescence; Cytochrome P450 2C19 (Homo sapiens), P33261; recombinant CYP2C19, luciferin-H EGE luminescence; stronger effect = higher value; 0 = fully inhibited enzyme, 1 = untreated enzyme; activation factor at 5 µM; 96,000 tested, under 10 active; AID 1025, 2008;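 active = activation factor of at least 2 at 5 µM in the primary screen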
Target sequence (P33261 whole entry, looked up): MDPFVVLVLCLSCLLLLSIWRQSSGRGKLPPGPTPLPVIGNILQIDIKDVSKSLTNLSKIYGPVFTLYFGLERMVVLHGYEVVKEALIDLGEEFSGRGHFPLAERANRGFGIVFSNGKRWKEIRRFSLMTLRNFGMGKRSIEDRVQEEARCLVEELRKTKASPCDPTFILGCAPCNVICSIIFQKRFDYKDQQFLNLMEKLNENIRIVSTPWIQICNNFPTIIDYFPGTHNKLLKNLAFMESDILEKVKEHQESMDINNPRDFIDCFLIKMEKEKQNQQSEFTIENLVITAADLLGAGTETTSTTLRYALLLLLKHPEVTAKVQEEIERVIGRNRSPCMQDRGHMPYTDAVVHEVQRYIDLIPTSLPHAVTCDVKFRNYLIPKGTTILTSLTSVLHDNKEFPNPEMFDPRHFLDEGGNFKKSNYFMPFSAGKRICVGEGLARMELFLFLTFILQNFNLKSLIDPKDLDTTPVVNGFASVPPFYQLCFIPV
CYP2C19 inhib = blockers of cytochrome P450 2C19 activity – biochemical, luminescence, ADME assay, primary screen | CYP2C19 Supersomes, luciferin-H EGE luminescence, 30 min | inhibition, % at 5 µM | 96,000 compounds, 21% hits | AID 778, 2007;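 active = CYP2C19 inhibition above a set limit at 5 µM in the primary screen, cut at about 50% in these data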
Hits are given with their value; 0 = inactive; - = no result shown. Sampled rows, rich in hits. Any-hit rate of the full collection: about 27%.

SMILES | CYP2C9 activ | sEH inh | CYP2C9 inh | sEH act | CYP2C19 act | CYP2C19 inhib
CCc1cc2ccccc2nc1SCC(=O)Nc1cc(C)on1 | 0 | 0 | 0 | 0 | 0 | 0
CCC(C)(C)NC(=O)C(c1ccc(F)cc1)N(Cc1ccco1)C(=O)c1cnccn1 (stereo unspecified) | 0 | 0 | 0 | 0 | 0 | 0
Cc1ccc(NC(=O)c2cccc(OCc3c(C)noc3C)c2)cc1 | 0 | 0 | 95.3 | 0 | 0 | 91.1
CCN(CC)c1ccc(CC(=O)NC(C)Cc2ccccc2)cc1 (stereo unspecified) | 0 | 0 | 60 | 0 | 0 | 82
CCC(CC)C(=O)Nc1cc(C(=O)NCCc2ccccc2)ccc1Cl | 0 | 0 | 0 | 0 | 0 | 0
O=C1N(CC(=O)N2CCc3ccccc32)CCN1Cc1ccc(Cl)cc1 | 2.3 | 0 | 0 | 0 | 0 | 0
O=C(CN1CCC(C(=O)c2ccc(Cl)cc2)CC1)Nc1ccc2c(c1)OCCO2 | 0 | 0 | 58 | 0 | 0 | 0
Cc1ccccc1S(=O)(=O)Cc1ccc(C(=O)N2CCN(c3cccc(C)c3C)CC2)o1 | 0 | - | 73.3 | - | 0 | 0
COc1ccc(CNC(=O)CN(Cc2ccccc2)S(=O)(=O)c2ccc(Cl)cc2)cc1 | 0 | 0 | 96.1 | 0 | 0 | 99.5
CC(=O)c1cc(C)ccc1OC(=O)c1ccco1 | 0 | 0 | 0 | 0 | 0 | 0
CC(C)CC(c1nnnn1C(C)C)N1CCN(c2cccc(Cl)c2)CC1 (stereo unspecified) | 0 | 0 | 0 | 0 | 0 | 0
O=C(NC1CCCC1)C1CCC(=O)N1CCc1ccccc1 (stereo unspecified) | 0 | 0 | 54 | 0 | 0 | 0
O=C(CCCOc1ccc(Cl)cc1Cl)Nc1ccncc1 | 0 | 0 | 100 | 0 | 0 | 99
Cc1cc(/C=C(\C#N)C(=O)NCc2ccco2)c(C)n1C1CCCC1 | 0 | 0 | 0 | 0 | 0 | 0
Cc1cc(-c2ccc(Cl)cc2)c(C#N)c(N)n1 | 0 | 0 | 0 | 0 | 0 | 0
O=C(NCc1ccccc1)N1CCC(n2cnc3cc(F)ccc32)CC1 | 0 | 0 | 0 | 0 | 0 | 0
CCc1ccc(NC(=O)CS(=O)CC(=O)NCC2OCCc3ccccc32)cc1 (stereo unspecified) | 0 | 0 | 74 | 0 | 0 | 0
Nc1c(C(=O)NC23CC4CC(CC(C4)C2)C3)sc2nc3c(c(C(F)(F)F)c12)CCC3 | 0 | 0 | 0 | 0 | 0 | 0
CCOC(=O)N1CCN(C(=O)c2ccccc2Oc2ccccc2)CC1 | 0 | 0 | 94 | 0 | 0 | 0
O=C(Cc1cccs1)Nc1nc2ccccc2s1 | 0 | 0 | 0 | 0 | 0 | 56
Cc1ccc(NC(=O)N2CCc3ccccc32)cc1 | - | 0 | - | 0 | - | -
C=C(C)COc1ccc(-c2nc(N)ncc2Oc2ccccc2OC)c(O)c1 | 0 | 0 | 0 | 0 | 0 | 0
COc1ccc(-c2noc(COc3ccc(C)c(C)c3)n2)cc1OC | 0 | 0 | 0 | 0 | 0 | 73
COc1ccc(-c2nnc(SCC(=O)N3CCCC3)o2)cc1OC | - | 0 | - | 0 | - | -
CCn1ncc(C2=NOC(C(=O)Nc3ccc4c(c3)OCO4)C2)c1C (stereo unspecified) | 0 | - | 0 | - | 0 | 55.7
SMILES | CYP2C9 activ | sEH inh | CYP2C9 inh | sEH act | CYP2C19 act | CYP2C19 inhib
CCOC(=O)C1C(=O)CC(C)(O)C(C(=O)OCC)C1c1ccc(OCC)cc1 (stereo unspecified) | 0 | 0 | 0 | 0 | 0 | 0
Cc1cc(Oc2ccccc2)nc(SCC(=O)Nc2ccc(Cl)cc2Cl)n1 | 0 | 0 | 93.3 | 0 | 0 | 99.2
CCOC(=O)c1c(C)[nH]c(C(=O)CSc2ccc(Cl)cc2)c1C | 0 | 0 | 71.3 | 0 | 0 | 0
OCCN1CCOCCN(CCO)CCOCC1 | 0 | 0 | 0 | 0 | 0 | 0
CC1CC(C)CN(c2ncc3c(n2)CC(c2ccc(Cl)cc2)CC3=O)C1 (stereo unspecified) | 0 | 0 | 78.2 | 0 | 0 | 0
N#CC1=C(SCC(=O)c2ccc(Br)cc2)NC2=C(C(=O)CCC2)C1c1ccco1 (stereo unspecified) | 0 | - | 99 | - | 0 | 99
O=C(CCn1cnc2ccccc2c1=O)Nc1nc2c(s1)CCCC2 | 0 | 0 | 0 | 0 | 0 | 0
O=C(OC(C(=O)NC1CCCC1)c1ccccc1F)c1ccco1 (stereo unspecified) | 0 | 0 | 69 | 0 | 0 | 0
